# From ChEMBL document CHEMBL3988442, “University of Dundee, Small-Polar-MMV Screening Library” (2021)
# In all, about 48,000 compounds went through this assay and about 13,000 (27%) showed an effect of 50% or more. The list shows a part of the results.
# System: Wolbachia pipientis
# Assay: Anti-Wolbachia Cell-Based Screen
# Type: functional
# Set-up: scale not given: in the data most compounds retested in dose-response had high values
# Conditions: 5 µM
row,SMILES,Percent Effect
1,Cc1n[nH]c(C)c1C1CCCN1C(=O)c1cc(Br)c[nH]1 (stereo not drawn),3.439%
2,CC1CCN(c2ncc(C#N)c(N)n2)CC1,102.6%
3,O=C([C@@H]1CCCO1)N1CCC(Cn2cc(-c3ccsc3)nn2)CC1,-13.58%
4,COC1CN(C(=O)NC2CCCC2)CCC(=O)N(C)c2ccccc21 (stereo not drawn),116.2%
5,COc1ccccc1OCc1cc(C(=O)N2CCCCCC2CO)n[nH]1 (stereo not drawn),-25.79%
6,CCNC(=O)CCC(=O)Nc1nc(C)c(Cc2ccc(F)cc2)s1,-19.82%
7,COCCN1CCC(CNC(=O)Nc2ccc(F)c(Cl)c2)C1 (stereo not drawn),-3.47%
8,Cn1c2c(c(=O)n1C)CN(C(=O)c1cnccn1)CCC2,106.7%
9,CC(C)c1noc(-c2cccc(OCC(N)=O)c2)n1,109.4%
10,Cc1nc(CC(=O)N2CCOC(c3nc(C(C)(C)C)n[nH]3)C2)cs1 (stereo not drawn),-6.24%
11,Cc1cc(NC(=O)CN2CCn3c(C)nnc3C2)no1,3.854%
12,CC(C)(O)CCc1cccc(C(=O)N2CCC[C@H]2C(N)=O)c1,102.3%
13,O=C1CC2(CCN(c3nncs3)C2)CN1c1ccccc1 (stereo not drawn),7.339%
14,Cc1cccc(N2CCc3ncnc(C4CC4)c3CC2)n1.O=C(O)C(F)(F)F,-0.7923%
15,CCc1nc(C2CCCN2CCc2cccs2)no1 (stereo not drawn),-1.558%
16,CCn1cnnc1C1CCN(C(=O)c2cccc(OC)c2OC)CC1,96.27%
17,COCCN1CCN(Cc2ccc(Cl)cc2)[C@H]2CS(=O)(=O)C[C@H]21,3.262%
18,c1ccc2c(c1)CN(c1ncnc3sc4c(c13)CCNC4)CCO2,-13.02%
19,Cc1ncsc1CCN(C)C(=O)CN1CCOc2ccccc2C1,0.429%
20,CCN(CC)CCCC(C)NC(=O)c1cccnc1-n1cccn1 (stereo not drawn),-4.775%
21,CC(C)Oc1cccc(CNC(=O)NC(C)(C(=O)O)c2ccco2)c1 (stereo not drawn),1.863%
22,CN(C)C(=O)CO[C@@H]1CC[C@H]2[C@H]1OCCN2C(=O)C1CCOCC1,4.998%

row,SMILES,Percent Effect
1,CC(=O)N1Cc2ccccc2C[C@H]1C(=O)N(C)Cc1ccccn1,-7.664%
2,O=C(Nc1ccccc1)N1CCn2c(nnc2C2CCNCC2)C1,105.9%
3,CCc1ccccc1OCCCN(C)C(=O)C1CCCN1C(N)=O (stereo not drawn),-6.634%
4,Cc1cncc(C(=O)NCC2COCc3c(C)nnn3C2)c1 (stereo not drawn),-1.908%
5,CN(Cc1n[nH]c2c1CCC2)C(=O)c1cc(-c2cccn2C)n[nH]1,101.4%
6,Cc1nc(CN2CCOC(Cn3cccn3)C2)nc2ccccc12 (stereo not drawn),103.8%
7,CCC(C)N1CCC(Oc2ccc(C(=O)NCCN(C)C)cc2Cl)CC1 (stereo not drawn),0.8675%
8,COc1ccc(C[C@H]2CN(c3nnc(C)s3)CC[C@H]2OC)cc1.O=C(O)C(F)(F)F,100.4%
9,COCCCN(C)Cc1nc2c(cnn2C)c(=O)[nH]1,-7.298%
10,Cc1cc(Cc2ccccc2C)cc(C2CCCNC2)n1 (stereo not drawn),111.5%
11,CCn1nc(C)c2ccn(CC(=O)NCC3CCCO3)c(=O)c21 (stereo not drawn),132.9%
12,CCn1nnc2c1C(COCC(=O)N(C)C)CN(Cc1ccco1)C2.O=C(O)C(F)(F)F (stereo not drawn),115%
13,Cc1oncc1C(=O)N[C@@H]1CN(c2ncccn2)C[C@@H]2CCCO[C@@H]21.O=C(O)C(F)(F)F,-3.566%
14,O=C(O)CCCN1C[C@@H](c2ccccc2F)[C@@]2(CCCCC(=O)N2)C1,110%
15,CC(C)c1nc(CN2CCCN(c3nccs3)CC2)no1,89.07%
16,Cn1cc(C(=O)CC2CCCN2C(=O)c2n[nH]c3ccccc23)cn1 (stereo not drawn),-3.127%
17,Cn1cc(NC(=O)CCCc2cccs2)c(=O)n(C)c1=O,-5.332%
18,CCc1c(O)nc(SCC(=O)N(CC)CC)n(C(C)CC)c1=O (stereo not drawn),-0.2531%
19,Cc1occc1-c1nc(-c2cccc(CN3CCOCC3)c2)no1,0.4297%
20,CC(=O)Nc1ccc(S(=O)(=O)NC(=O)CCC2CCCO2)cc1 (stereo not drawn),-4.56%
21,Cc1noc(C)c1-c1cccc(C2CN(CC(=O)N(C)C)CCO2)n1.O=CO (stereo not drawn),138.9%
22,CN(Cc1ccccc1)C(=O)CN1CCCC1c1cnn(C)c1 (stereo not drawn),-36.94%

row,SMILES,Percent Effect
1,Cn1c(CN2CCCc3cc(F)cc(F)c32)cc(=O)n(C)c1=O,98.13%
2,Cn1cc(CN2CCCCC2c2ccc(-c3cccc(F)c3)nc2)cn1 (stereo not drawn),28.65%
3,COc1ccc(C)cc1C1(CNc2cncc(Cl)n2)CCOCC1,-4.03%
4,CN(C)c1ncc(CNS(=O)(=O)c2cc(F)ccc2Cl)n1C,-4.152%
5,CN1[C@H](Cn2cncn2)C[C@@H]2CN(Cc3ccsc3)CC[C@@H]21.O=C(O)C(F)(F)F.O=C(O)C(F)(F)F,-21.59%
6,Cc1ncc(CNCC2CCC(C(N)=O)CC2)n1-c1ccccc1 (stereo not drawn),-1.319%
7,NC(=O)C1CN(C(=O)Nc2ccccc2SC(F)(F)F)CCO1 (stereo not drawn),-3.203%
8,Cc1ccc(C(=O)N2CCCC(Cn3cc(C(C)(C)N)nn3)C2)s1 (stereo not drawn),-58.84%
9,O=C1CCC(=O)N1c1nn(Cc2ccccc2Cl)cc1Cl,119%
10,O=C(C[C@H]1[C@H]2CN(Cc3ccsc3)C[C@@H]12)N1CCCC1.O=C(O)C(F)(F)F,-30.77%
11,CCCc1nc(C)c(CNc2nc(C)nc3oc(C)nc23)s1,10.41%
12,CCC[C@@H]1CN(C(=O)c2c(F)ccc(C)c2Cl)C[C@H]1C(=O)O,10.65%
13,CN(CCn1ccc2ccccc21)C(=O)Cc1n[nH]c(=O)[nH]1,0.08952%
14,O=C(O)C(F)(F)F.O=C(O)C(F)(F)F.c1cnc(N2CCC3(CC2)CC(NCC2CC2)c2ccccc23)nc1 (stereo not drawn),1.529%
15,CCN1CC2(CCC1=O)CCN(CCc1nccn1C)CC2,-0.2825%
16,CC1CCC(O)(CN2CCN(CCNC(=O)C3CCC3)CC2)CC1 (stereo not drawn),8.242%
17,CCC1=NC2(CCC(C(=O)Nc3ccc(F)cc3)CC2)C(=O)N1C (stereo not drawn),104.8%
18,Cc1noc([C@H]2C[C@H]3CN(C(=O)C4CCOCC4)CC[C@@H]3O2)n1,-6.774%
19,Cc1occc1C(=O)N1CCC2(CCN(Cc3nccs3)CC2)C1,13.46%
20,CCc1cnc(NCc2nc(CSC)no2)nc1,19.97%
21,Cc1ncc(-c2ccnc(SCCN)n2)c(-c2ccco2)n1,79.73%
22,O=C(CCc1ccc(Cl)s1)N1CCC(N2CCNC2=O)CC1,39.9%

row,SMILES,Percent Effect
1,Cn1cnc2c1C(COCC1CCOCC1)CN(c1ncccn1)C2.O=C(O)C(F)(F)F.O=C(O)C(F)(F)F (stereo not drawn),-12.76%
2,CCc1cc(N2CCN(c3ccc(Cl)cn3)CC2)n2nccc2n1,4.069%
3,O=C(N1CCCC1)N1CCn2c(Cn3cccn3)cnc2C1,0.9982%
4,CC(=O)N1CCCN(C(=O)C(C)n2cncn2)CC1 (stereo not drawn),98.01%
5,COCCN(Cc1ccccn1)C(=O)Nc1cccnc1N1CCCC1,-3.62%
6,Cc1nc(CN2CCN(C3CCOC3)Cc3cccnc32)cs1.O=C(O)C(F)(F)F.O=C(O)C(F)(F)F.O=C(O)C(F)(F)F (stereo not drawn),-13.84%
7,O=C(CSCc1ccncc1)NCc1csc(Br)c1,146.4%
8,COc1ncccc1NC(=O)NC1CCCN(c2ncccn2)C1 (stereo not drawn),123%
9,O=C(NCCCn1ccnn1)C1CCCN(C2CCCC2)C1 (stereo not drawn),9.707%
10,CC1CCCCN1c1nc2c(c(=O)[nH]1)CCN(Cc1ccccc1O)C2 (stereo not drawn),110.1%
11,CN1CCC(N(CCc2ccccc2)Cc2noc(C3CC3)n2)CC1,8.424%
12,Cc1noc(C)c1CNC(=O)Nc1ccc(N2CCSCC2)cc1,101.4%
13,CN1C(=O)CO[C@H](c2ccc(NC(=O)c3cccc(F)c3)cc2)[C@H]1CO,11.75%
14,O=C(O)C(F)(F)F.c1cnn(Cc2nnc3n2CCCN(CC2CCOCC2)C3)c1,-9.289%
15,O=C(CN1CCOc2ccc(Cl)cc21)NCc1ncc[nH]1,-5.45%
16,O=C(O)C(F)(F)F.O=C1N(c2ccsc2)CCC12CCCN(CC1CC1)C2 (stereo not drawn),0.74%
17,Cc1cc(C[S+]([O-])CC(=O)NCC(C)C)no1 (stereo not drawn),-9.622%
18,Cc1ccc2cc(C(=O)N3CCCN(C)CC3)ccc2n1,16.24%
19,CCOc1ncccc1NC(=O)NC1CCCN(S(C)(=O)=O)C1 (stereo not drawn),87.05%
20,CN1N=C(C(=O)N2CCN(c3ncccc3Cl)CC2)CCC1=O,-3.997%
21,O=C(Cn1cc(C(=O)O)ccc1=O)NCc1ccc(F)cc1Cl,11.66%
22,CCC(=O)NCC(=O)NCC1(c2c(F)cccc2F)CCCC1,-0.7519%

row,SMILES,Percent Effect
1,COCC(=O)N1CCC(Oc2cccc(C)c2)CC1,14.96%
2,COc1ccc(C(C)NC(=O)NCCc2ccc(C)nc2)c(OC)c1 (stereo not drawn),8.171%
3,CC(C)CNC(=O)c1ccc(NC(=O)NC(C)C)cc1Cl,-2.856%
4,Cc1ccc2nc(CNCCCOc3ccccc3)cc(O)c2c1 [UCSF924],-20.67%
5,Cc1ccccc1NC(=O)Nc1cc(N2CCCC2)ncn1,-4.653%
6,CN(C)CCNC(=O)c1nc2c(o1)CN(c1ncccn1)C2,-6.07%
7,CNc1ncc(CN2CCC(c3nnsc3S(C)(=O)=O)CC2)cn1,122%
8,NC(=O)N1CCC2(CC1)CN(c1ncccn1)CCO2,-107.3%
9,CN(Cc1ccc2c(c1)OCO2)C(=O)c1ccc(=O)n(C)c1,-0.4136%
10,Cc1cc(CC(=O)NCc2ccnc(OCC(F)(F)F)c2)no1,-12.47%
11,COc1cc(C)cc(C(C(=O)O)N(C)Cc2ccon2)c1OC (stereo not drawn),-2.337%
12,Cn1cnc(S(=O)(=O)NCC(C)(O)c2ccc3c(c2)OCO3)c1 (stereo not drawn),-0.9964%
13,O=C(c1ccco1)N1CC[C@@H]2O[C@@H](COCC3CCOCC3)CC[C@@H]21,-0.1018%
14,CN(C)C(=O)CN1C[C@H]2CCN(C(=O)c3ccccc3)CC[C@H]2S1(=O)=O,-0.2408%
15,O=S(=O)(NCC1COCCO1)c1ccc(C2CCCCC2)cc1 (stereo not drawn),-20.85%
16,Cc1cc(C)nc(CCNC(=O)[C@H]2CNC[C@@H](C(=O)N3CCCC3)C2)n1,4.192%
17,O=C(C1CN(Cc2ccsc2)Cc2ccnn2C1)N1CCCC1.O=C(O)C(F)(F)F.O=C(O)C(F)(F)F (stereo not drawn),5.087%
18,CCc1nc(CN2CCN(C(=O)c3cc(C)no3)CC2)cs1,6.247%
19,Cc1ccc(-c2ccnc(N[C@H]3COC[C@@H]3N3CCCCC3)n2)c(C)n1,10.8%
20,COc1cc(CN(C(=O)Nc2cccnc2OC)C2CC2)ccc1O,-7.175%
